About 2,100 (0.66%) of roughly 320,000 compounds were called active. Inconclusive results (about 53%) are left out. This is one part of a sample in which actives are shown more often than they occur. Calls come from the whole dose curve; as a rule, active = well fitted inhibition curve with a large enough effect in the signal ratio, with a control signal flat (not every such curve was filed as active); inconclusive = small, poorly fitted or top-dose-only effect, or effect the other way, or a change in a side signal; inactive = flat fitted curve, though single readings scatter; the % refers to the signal ratio.
Assay: qHTS Assay for Lipid Storage Modulators in Drosophila S3 Cells;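 for cell number change: cells counted by Cell Tracker Red CMTPX staining in the red channel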; for lipid storage change, negative = inhibition: % is set by controls: 0 for no effect and ±100 for the full control effect
Details: BODIPY lipid droplet fluorescence, 18-24 h, cells fed with added oleic acid; cell number change: measured here: cell count max response; series mostly up to 46.1 µM; lipid storage change, negative = inhibition: at the top concentration
How it was run: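 Drosophila S3 cells loaded with oleic acid (400 uM, as added) and compounds at several concentrations; lipid droplets imaged by 488-nm laser-scanning cytometry, 500–530 nm intensity and object ratio to cell channel. Percent activity normalized to 20 uM Triacsin C.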
In the case of COC(=O)c1cc(NC(=O)CN2CCN(C(C)=O)CC2)cc(C(=O)OC)c1, the “lipid storage change, negative = inhibition” value is reported as -5.4% (inactive) and the cell number change is reported as 15.4%. With CCOC(=O)N1CCN(C(=O)CN(c2ccccc2OC)S(=O)(=O)c2ccc(C)cc2)CC1 the “outcome” value was “inactive”. For Cn1c(=O)c(=O)n(C)c2cc(S(=O)(=O)N3CCCCCC3)ccc21, the “lipid storage change, negative = inhibition” value was 8.17% (inactive) and the cell number change was 11.2%. In the case of CC(OC(=O)Cc1ccc(Br)cc1)C(=O)NC1CCCCC1C (stereo not drawn), the “outcome” value is reported as “inactive” and the cell number change is reported as 5.28%. In the case of N#C/C(=C/c1cccc([N+](=O)[O-])c1)C(=O)Nc1ccccc1O, the “outcome” value is reported as “inactive” and the cell number change is reported as 0.725%. With CCSc1nc(-c2ccccc2)c2cc(Cl)ccc2n1 the “lipid storage change, negative = inhibition” value was 2.19% (inactive) and the cell number change was -8.68%. In the case of CCOCC(=O)N1CCCC(C(=O)OCC)C1 (stereo not drawn), the Potency is reported as 18.4 µM (active) and the cell number change is reported as -14.8%. With Cc1cc(C(=O)N/N=C/c2cccn2C)no1 the “outcome” value was “inactive” and the cell number change was 6.61%. For CCCCn1nnnc1SCC(=O)NNC(=O)c1ccco1, the “lipid storage change, negative = inhibition” value was -4.32% (inactive) and the cell number change was 1.07%. With CC1(C)CC(=O)CC(C)(C)N1OC(=O)c1ccccn1 the Potency was 32.6 µM (active). With Cc1cc(Cl)ccc1NC(=S)NCCc1ccc(Cl)cc1 the Potency was 16.4 µM (active) and the cell number change was -20.6%. With COc1ccc(NC(=O)Nc2ccc(CC(=O)O)cc2)cc1 the Potency was 0.116 µM (active) and the cell number change was -22.2%. With CCN=C1S/C(=C\c2ccc(Sc3ccc(Cl)cc3)o2)C(=O)N1CC the “lipid storage change, negative = inhibition” value was 21.1% (inactive) and the cell number change was -1.66%. For O=C1/C(=C/c2cccs2)SC(=S)N1CCCC(=O)N(CCO)c1ccccc1, the “lipid storage change, negative = inhibition” value was -14.3% (inactive) and the cell number change was 6.09%. In the case of O=[N+]([O-])c1ccc(N2CCN(CCO)CC2)cc1Sc1nc2ccccc2[nH]1, the “lipid storage change, negative = inhibition” value is reported as -5.35% (inactive) and the cell number change is reported as -10.6%. In the case of c1ccc(CCCNCC2COc3ccccc3O2)cc1 (stereo not drawn), the “lipid storage change, negative = inhibition” value is reported as 10.6% (inactive) and the cell number change is reported as 19.8%. For Cn1c(Cn2c(=O)sc3ccccc32)nnc1SCC(=O)N1CCOCC1, the “lipid storage change, negative = inhibition” value was -0.98% (inactive) and the cell number change was 7.25%. For O=C(c1ccccc1)c1cccn1CC(=O)N1CCCCCC1, the “outcome” value was “inactive” and the cell number change was 10.2%. For O=C(N/N=C\c1cccnc1)C1c2ccccc2Oc2ccccc21, the “outcome” value was “inactive” and the cell number change was -0.813%. With COc1ccc(C(C)=O)cc1COC(=O)c1cnc(C)cn1 the “outcome” value was “inactive” and the cell number change was 5.96%. In the case of Cc1cc(=O)oc2cc(OCC(=O)OCC(=O)N(C)C3CCS(=O)(=O)C3)ccc12 (stereo not drawn), the “lipid storage change, negative = inhibition” value is reported as -5.08% (inactive) and the cell number change is reported as 7.81%. For CSc1nnc(-c2ccccc2)n1N, the “lipid storage change, negative = inhibition” value was 3.24% (inactive) and the cell number change was 9.66%. In the case of Cc1ccc(-n2c(C)cc(/C=N/NC(=O)c3ccncc3)c2C)c(C)c1, the Potency is reported as 18.4 µM (active) and the cell number change is reported as -26.9%. With O=C1NC(=S)N/C1=C\c1ccc(N2CCOCC2)cc1 the “outcome” value was “inactive”. For C(=N\Nc1ccc(-n2ccnc2)nn1)/c1ccccc1, the “outcome” value was “inactive”. In the case of Cc1cc(NC(=O)CSc2ccc(F)cc2)no1, the “outcome” value is reported as “inactive”. With CCOC(=O)CN(C(=O)CSc1nnc(-c2ccncc2)n1CCCOC)c1ccccc1 the “lipid storage change, negative = inhibition” value was -0.702% (inactive) and the cell number change was -3.7%. In the case of c1ccc(N2CCN(CCc3nnc4n3CCCCC4)CC2)cc1, the “lipid storage change, negative = inhibition” value is reported as -2.85% (inactive) and the cell number change is reported as 1.29%. For CCOC(=O)[C@H]1[C@H]2COc3cc(OC)ccc3[C@@H]2N2C(=O)c3cc(OC)ccc3NC(=O)[C@@]12C, the “lipid storage change, negative = inhibition” value was 12% (inactive) and the cell number change was -12.2%. For Cc1ccc(NC(=O)c2cccnc2)cc1S(=O)(=O)N(C)C, the “lipid storage change, negative = inhibition” value was -15% (inactive) and the cell number change was 5.29%. With CC(CSc1nnnn1-c1ccccc1)Cn1c(N2CCN(C)CC2)nc2c1c(=O)[nH]c(=O)n2C (stereo not drawn) the “lipid storage change, negative = inhibition” value was 4.96% (inactive) and the cell number change was -4.1%. With O=C(CCC(=O)NNC(=O)COc1ccc(Br)cc1)NCc1ccccc1 the “outcome” value was “inactive” and the cell number change was 6.5%. In the case of CCOCc1[nH]c(=S)[nH]c(=O)c1Cc1ccc(OCC)cc1, the “lipid storage change, negative = inhibition” value is reported as -24.1% (inactive) and the cell number change is reported as 9.42%. For COC(=O)c1sc(=S)n(-c2ccccc2)c1N, the Potency was 11.6 µM (active). In the case of Nc1ncc(-c2nnnn2-c2ccc(Cl)cc2)c(-c2ccc(Cl)cc2)n1, the “lipid storage change, negative = inhibition” value is reported as -8.48% (inactive) and the cell number change is reported as 22.6%. With O=C(NCC(c1ccco1)N1CCOCC1)c1ccc(F)c(F)c1 (stereo not drawn) the “lipid storage change, negative = inhibition” value was 6.58% (inactive) and the cell number change was 3.3%. With Fc1cccc(CCN2CCNC[C@H]2Cc2cccc3ccccc23)c1 the Potency was 14.6 µM (active). With CCN(CC)C(=O)c1ccc2nc(-c3ccccc3)c(-c3ccccc3)nc2c1 the “lipid storage change, negative = inhibition” value was 15.6% (inactive) and the cell number change was -0.854%. With CC1(C)CCC(C)(C)NC(=S)N1 the “lipid storage change, negative = inhibition” value was -0.404% (inactive) and the cell number change was -5.67%. In the case of N#Cc1ccccc1COC(=O)c1cc(=O)c2ccccc2o1, the “lipid storage change, negative = inhibition” value is reported as -3.23% (inactive) and the cell number change is reported as 7.26%. In the case of COc1ccc(CNC(=O)CCC(=O)Nc2nnc(CC(C)C)s2)cc1, the “outcome” value is reported as “inactive” and the cell number change is reported as 5.14%. In the case of COc1ccc(C(C)=O)cc1COC(=O)c1cc2ccccc2cc1O, the Potency is reported as 20.6 µM (active) and the cell number change is reported as -9.52%. With O=C(C1=C(O)C(=O)N(CCN2CCOCC2)C1c1ccc([N+](=O)[O-])cc1)c1cccs1 (stereo not drawn) the “outcome” value was “inactive” and the cell number change was 22.6%. For S=C1NC2=C(CCCC2)C2(CCCCC2)N1, the “lipid storage change, negative = inhibition” value was 3.68% (inactive) and the cell number change was 0.876%. In the case of O=C(NCCN1C(=O)S/C(=C\c2ccc(Cl)cc2Cl)C1=O)C1=COCCO1, the Potency is reported as 20.6 µM (active). For COc1cc(NC(=O)CCc2nnc3ccc(N4CCN(c5cccc(OC)c5)CC4)nn23)cc(OC)c1, the “outcome” value was “inactive” and the cell number change was -21.5%. With Cc1ccccc1CSCCNC(=O)CSCc1ccc([N+](=O)[O-])cc1 the “outcome” value was “inactive” and the cell number change was -11.7%. With Cc1ccc(S(=O)(=O)c2c(O)c3ccc(C(=O)O)cc3[nH]c2=O)cc1 the Potency was 11.6 µM (active) and the cell number change was -5.9%.
Potency is the fitted concentration of half-maximal effect.
